{"source": "paper PMC4336329", "about": "(PLoS ONE, 2015)", "note": "Among all 310,000 compounds or so, about 14,000 (4.5%) showed an effect of 50% or more. Effects have a minus sign here. For the sample, strong results were picked, then their nearest neighbours and some compounds at random.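 Note: peak tail current of the secondary pulse compared with the same well before compound.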", "data": [{"biological_target": "human ether-à-go-go-related gene (hERG) potassium channel (human, UniProt Q12809)", "sequence (Q12809 whole entry, looked up)": "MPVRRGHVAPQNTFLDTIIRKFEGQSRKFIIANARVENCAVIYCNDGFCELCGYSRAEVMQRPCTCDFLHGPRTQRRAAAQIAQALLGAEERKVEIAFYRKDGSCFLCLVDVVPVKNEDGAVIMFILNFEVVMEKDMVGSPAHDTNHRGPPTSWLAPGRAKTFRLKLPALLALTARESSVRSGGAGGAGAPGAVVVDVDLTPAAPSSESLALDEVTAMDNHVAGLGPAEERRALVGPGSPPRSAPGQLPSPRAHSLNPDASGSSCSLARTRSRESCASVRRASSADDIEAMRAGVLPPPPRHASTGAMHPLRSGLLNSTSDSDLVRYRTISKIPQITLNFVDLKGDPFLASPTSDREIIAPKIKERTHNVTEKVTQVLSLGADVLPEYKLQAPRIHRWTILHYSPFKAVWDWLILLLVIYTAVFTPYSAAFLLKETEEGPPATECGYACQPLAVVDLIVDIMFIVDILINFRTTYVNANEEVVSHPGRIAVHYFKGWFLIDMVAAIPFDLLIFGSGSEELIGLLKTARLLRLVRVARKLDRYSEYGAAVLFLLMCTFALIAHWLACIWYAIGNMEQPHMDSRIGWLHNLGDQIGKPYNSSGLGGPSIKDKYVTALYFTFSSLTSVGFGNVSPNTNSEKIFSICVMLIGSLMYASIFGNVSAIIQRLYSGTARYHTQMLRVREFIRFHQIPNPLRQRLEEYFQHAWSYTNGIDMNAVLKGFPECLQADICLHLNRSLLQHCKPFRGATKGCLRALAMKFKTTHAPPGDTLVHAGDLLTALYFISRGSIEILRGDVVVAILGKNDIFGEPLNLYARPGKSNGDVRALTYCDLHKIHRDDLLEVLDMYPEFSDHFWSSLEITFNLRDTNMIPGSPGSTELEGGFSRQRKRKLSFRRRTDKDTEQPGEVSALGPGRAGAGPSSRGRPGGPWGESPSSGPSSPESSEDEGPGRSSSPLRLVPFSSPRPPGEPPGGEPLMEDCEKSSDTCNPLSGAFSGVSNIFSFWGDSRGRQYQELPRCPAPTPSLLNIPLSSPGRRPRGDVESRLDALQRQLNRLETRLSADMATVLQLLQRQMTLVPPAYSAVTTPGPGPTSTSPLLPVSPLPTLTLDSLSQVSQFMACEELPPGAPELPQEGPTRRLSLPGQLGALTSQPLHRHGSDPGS", "experiment": "primary screen, population patch clamp on CHO cells stably expressing hERG; higher = less effect of the substance", "units": {"hERG current change (%, negative = inhibition) at 10uM": "%"}, "values": [{"smiles": "CCc1ccccc1NC(=O)CN1CCN(C(=O)CN2C(=O)NC3(CCCC3)C2=O)CC1", "hERG current change (%, negative = inhibition) at 10uM": 7.54}, {"smiles": "Cc1cc([N+](=O)[O-])ccc1NCc1ccc2c(c1)OCCO2", "hERG current change (%, negative = inhibition) at 10uM": 5.37}, {"smiles": "CCN(CC)S(=O)(=O)c1ccc(N2CCOCC2)c(NC(=O)CN2C(=O)NC(C)(c3ccccc3)C2=O)c1", "note": "(centres unmarked)", "hERG current change (%, negative = inhibition) at 10uM": -24.1}, {"smiles": "O=C(NCC1CCCO1)c1ccc(Cl)c(S(=O)(=O)N2CCOCC2)c1", "note": "(centres unmarked)", "hERG current change (%, negative = inhibition) at 10uM": 12.7}, {"smiles": "COc1ccc(-c2csc(NC(=O)CSCC(=O)Nc3cc(C)on3)n2)cc1OC", "hERG current change (%, negative = inhibition) at 10uM": 1.07}, {"smiles": "COc1ccc2nc(NC(=O)CS(=O)(=O)Cc3ccccc3)sc2c1", "hERG current change (%, negative = inhibition) at 10uM": 23.2}, {"smiles": "O=C(NCCOc1nc(N2CCCCC2)nc(N2CCOCC2)n1)Nc1ccccc1", "hERG current change (%, negative = inhibition) at 10uM": -0.098}, {"smiles": "COc1cc2c(C(=O)N3CCN(c4cccc(Cl)c4)CC3)cn(CC(C)C)c(=O)c2cc1OC", "hERG current change (%, negative = inhibition) at 10uM": -63.6}, {"smiles": "COc1ccc(N(CC(=O)N2CCN(c3ccc(Cl)cc3)CC2)S(=O)(=O)c2c(C)n[nH]c2C)cc1", "hERG current change (%, negative = inhibition) at 10uM": -10.1}, {"smiles": "COc1ccc(C)cc1NC(=O)CN1CCN(c2ccccn2)CC1", "hERG current change (%, negative = inhibition) at 10uM": -11.7}, {"smiles": "CCN(CC)CCOCCOc1ccccc1F", "hERG current change (%, negative = inhibition) at 10uM": -3.91}, {"smiles": "O=C(NNC(=O)c1ccc(Br)s1)NC1CCCCC1", "hERG current change (%, negative = inhibition) at 10uM": 28.1}, {"smiles": "Cc1cccc2c1N(CCOc1ccc(C(C)(C)C)cc1)C(=O)C2=O", "hERG current change (%, negative = inhibition) at 10uM": -7.48}, {"smiles": "CCN1CCN(c2ccc(S(=O)(=O)N3CCOCC3)cc2NC(=O)/C=C/c2ccc(OC)c(OC)c2)CC1", "hERG current change (%, negative = inhibition) at 10uM": 10.4}, {"smiles": "O=C(Nc1ccc2ccccc2c1)/C(=C/c1cccc(Br)c1)NC(=O)c1ccco1", "hERG current change (%, negative = inhibition) at 10uM": -68.6}, {"smiles": "CC1CN(c2ccc(C(F)(F)F)cc2[N+](=O)[O-])CCN1S(C)(=O)=O", "note": "(centres unmarked)", "hERG current change (%, negative = inhibition) at 10uM": -56.9}, {"smiles": "O=c1[nH]c(C2CCN(S(=O)(=O)c3ccc(C(F)(F)F)cc3)CC2)nc2c1nnn2Cc1ccccc1", "hERG current change (%, negative = inhibition) at 10uM": 8.98}, {"smiles": "CCC(C(=O)Nc1ccc(C(=O)O)cc1NC(=O)C(CC)c1ccccc1)c1ccccc1", "note": "(centres unmarked)", "hERG current change (%, negative = inhibition) at 10uM": 9.71}, {"smiles": "O=C(CCN1C(=O)S/C(=C\\c2cccs2)C1=O)Nc1nccs1", "hERG current change (%, negative = inhibition) at 10uM": 9.41}, {"smiles": "COc1ccc(C(=O)Nc2ccccc2N2CCN(C(=O)C(C)C)CC2)cc1Cl", "hERG current change (%, negative = inhibition) at 10uM": -30.9}, {"smiles": "C[C@H](NC(=O)c1cc2c([nH]c3ccccc32)c(-c2ccccc2)n1)C(=O)O", "hERG current change (%, negative = inhibition) at 10uM": 11.8}, {"smiles": "O=C(c1ccccc1Br)N1CCN(c2ccc([N+](=O)[O-])c(N3CCOCC3)c2)CC1", "hERG current change (%, negative = inhibition) at 10uM": -11.5}, {"smiles": "CCN1CCN(C(=O)CN(c2ccc(F)cc2)S(=O)(=O)c2ccc(OC)c(OC)c2)CC1", "hERG current change (%, negative = inhibition) at 10uM": -66.8}, {"smiles": "O=S(=O)(/C=C/c1ccccc1)N1CCOCC1", "hERG current change (%, negative = inhibition) at 10uM": 7.65}, {"smiles": "CC(=O)NCCc1nc2cc(NC(=O)c3ccc(F)cc3)ccc2n1C", "hERG current change (%, negative = inhibition) at 10uM": 9.6}, {"smiles": "CC(=O)c1ccc(N2CCN(CC(O)COCc3ccco3)CC2)cc1", "note": "(centres unmarked)", "hERG current change (%, negative = inhibition) at 10uM": -56.3}, {"smiles": "Fc1ccc(-c2nnc(Cc3nnc(-c4ccc(F)cc4)o3)o2)cc1", "hERG current change (%, negative = inhibition) at 10uM": 10.8}, {"smiles": "COc1ccc(CC(=O)N/N=C/c2ccc(C)s2)cc1", "hERG current change (%, negative = inhibition) at 10uM": 11}, {"smiles": "CSc1nnc(-c2ccco2)c(-c2ccco2)n1", "hERG current change (%, negative = inhibition) at 10uM": 2.75}, {"smiles": "Cc1ccc(C(=O)c2c3ccc(C(F)(F)F)cc3[n+]([O-])n2CCC[NH3+])cc1.O=C([O-])C(F)(F)F", "hERG current change (%, negative = inhibition) at 10uM": -75}, {"smiles": "Cc1ccc2c(c1)CCCN2C(=O)c1ccc2c(c1)OCO2", "hERG current change (%, negative = inhibition) at 10uM": -4.53}, {"smiles": "COc1ccc(CNCc2cn(-c3cccc(F)c3)nc2-c2ccc(C)o2)cc1", "hERG current change (%, negative = inhibition) at 10uM": -55.5}, {"smiles": "CCCn1c(N2CCN(C(=O)N3CCCCC3)CC2)nc2ccccc21.Cl", "hERG current change (%, negative = inhibition) at 10uM": -20.4}, {"smiles": "Ic1ccccc1CN[C@@H]1C2CCN(CC2)[C@@H]1C(c1ccccc1)c1ccccc1.O.O=C(O)C(=O)O", "hERG current change (%, negative = inhibition) at 10uM": -69.7}, {"smiles": "CCOCCCn1c(=NC(C)=O)c(C#N)cc2c(=O)n3cccc(C)c3nc21", "hERG current change (%, negative = inhibition) at 10uM": -41.8}, {"smiles": "CCCCCN(C(=O)CCC(=O)OC(C)C(=O)NCc1ccccc1)c1c(N)n(CCCC)c(=O)[nH]c1=O", "note": "(centres unmarked)", "hERG current change (%, negative = inhibition) at 10uM": -14.5}, {"smiles": "Cc1cc(NC(=O)C(C)SCC(=O)Nc2ccccc2N2CCCC2)no1", "note": "(centres unmarked)", "hERG current change (%, negative = inhibition) at 10uM": 15.1}, {"smiles": "CCn1cc(S(=O)(=O)Nc2cc(C)ccc2F)cn1", "hERG current change (%, negative = inhibition) at 10uM": 3.63}, {"smiles": "COC(=O)c1cc(NC(=S)NCc2ccc(Cl)cc2)cc(C(=O)OC)c1", "hERG current change (%, negative = inhibition) at 10uM": -20.6}, {"smiles": "COc1cccc(-c2nn(-c3ccccc3)cc2CN(C)C(C)c2ccncn2)c1", "note": "(centres unmarked)", "hERG current change (%, negative = inhibition) at 10uM": -15.6}, {"smiles": "COc1ccc(-c2csc(-c3ccccc3)n2)c(OC)c1", "hERG current change (%, negative = inhibition) at 10uM": 29.1}, {"smiles": "Cc1ccc(NC(=O)NCCCl)cc1S(=O)(=O)N1CCOCC1", "hERG current change (%, negative = inhibition) at 10uM": 1.99}, {"smiles": "CCOc1ccc(CN2CCC(n3nccc3NC(=O)C3CC3)CC2)cc1CO", "hERG current change (%, negative = inhibition) at 10uM": -57.1}, {"smiles": "O=C(c1ccccn1)N(Cc1ccco1)C1(C(=O)NC2CCCC2)CCCCC1", "hERG current change (%, negative = inhibition) at 10uM": -5.62}, {"smiles": "COc1ccc(C(=O)/C=C/Nc2ccc([N+](=O)[O-])cc2C)c(OC)c1", "hERG current change (%, negative = inhibition) at 10uM": 3.07}, {"smiles": "Cc1ccc(C)c(S(=O)(=O)Nc2ccc(C(N)=O)cc2)c1", "hERG current change (%, negative = inhibition) at 10uM": 14.9}, {"smiles": "COc1ccc(-n2c(SCC(N)=O)nc3sc4c(c3c2=O)CCC4)cc1", "hERG current change (%, negative = inhibition) at 10uM": -16.9}, {"smiles": "Cc1ccc(-n2cc(CNCCCn3cccn3)c(-c3cccc(C)c3)n2)cc1", "hERG current change (%, negative = inhibition) at 10uM": -71.6}, {"smiles": "Cn1ccc(-c2ccccc2)c(C#N)c1=O", "hERG current change (%, negative = inhibition) at 10uM": 3.34}, {"smiles": "CC(C)(C)c1ccc(C(=O)Nc2ccc(O)c3c(=O)cc(-c4ccccc4Cl)oc23)cc1", "hERG current change (%, negative = inhibition) at 10uM": -3.26}, {"smiles": "CC1CC(C)CN(CCOc2cccc(Cl)c2Cl)C1.O=C(O)C(=O)O", "note": "(centres unmarked)", "hERG current change (%, negative = inhibition) at 10uM": -35.9}, {"smiles": "CC(=O)c1ccccc1OCC(O)CN1CCN(CCN2C(=O)c3cccc4cccc(c34)C2=O)CC1", "note": "(centres unmarked)", "hERG current change (%, negative = inhibition) at 10uM": -73.3}, {"smiles": "COc1ccc(CC2(CO)CCN(Cc3cccnc3)CC2)cc1", "hERG current change (%, negative = inhibition) at 10uM": -40.3}, {"smiles": "Cc1ccc(C(=O)NC(=S)NCc2cccnc2)cc1", "hERG current change (%, negative = inhibition) at 10uM": -7.52}, {"smiles": "CN(C)CCO[C@@H](c1ccc(Cl)cc1)c1ccccn1.O=C(O)/C=C\\C(=O)O", "hERG current change (%, negative = inhibition) at 10uM": -29.5}, {"smiles": "O=C1NC(=O)C(=Cc2cc([N+](=O)[O-])ccc2N2CCCCC2)C(=O)N1", "hERG current change (%, negative = inhibition) at 10uM": 7.84}]}]}
